The source of these data is PubChem BioAssay AID488862 (Broad Institute, 2010).

Out of some 340,000 compounds screened, about 1,200 (0.35%) were called active. For the sample, actives were picked, then their nearest neighbours and some compounds at random. A number with no mark means an inactive call. Cut-off read from the data, not from the text of the source: active = inhibition above about 52%; inactive = the rest.

The nature of the experiment: suppresses PrP 5' UTR mRNA reporter expression (AID 488862). Note: 0 = median of the neutral control wells. As to conditions: cell-based PrP 5' UTR mRNA reporter, plate reader; active compounds read high; concentration not given here.
As usually defined, the inhibition is the change of the read-out against control, counted positive when it falls. On to `Cc1cc(NC(=O)/C=C/C(=O)N(CC(=O)NC2CCCC2)c2ccc(F)cc2)no1`, for which the inhibition was 53.2% (active).

`c1c2c(cc3sc(N4CCCCC4)nc13)OCCO2`: the inhibition is 76.1% (active).

As to `COc1ccc(NC(=O)CN(C)C(=O)c2ccc(NC3CC3)c([N+](=O)[O-])c2)cc1`, the inhibition is -13.7%.

Regarding `COC(=O)C1C(=O)c2c([nH]c(C(=O)OCCSC)c2C)CC1C` (configuration not stated), the inhibition is -51.7%.

Turning to `Cc1nc(C(=O)NCc2ccccc2)sc1C1(C)CC(c2cccnc2)=NO1` (configuration not stated), the inhibition was -16.5%.

As to `COc1ccc(NS(=O)(=O)c2ccc3oc(SCC(N)=O)nc3c2)cc1`, the inhibition was -11.7%.

For `CC(C)(C)c1ccc(/C=C2\SC(=O)N=C2N)cc1`, the inhibition is 36.2%.

On to `O=C(O)CCCCCNc1ncnc2ccc(Br)cc12`, for which the inhibition is 6.38%.

In the case of `CCCS(=O)(=O)N1CCN(C(=O)c2cccs2)CC1`, the inhibition was -11%.

In the case of `C=CCOc1ccc(/C=C2\SC(=S)N(CCC(=O)O)C2=O)cc1`, the inhibition is 79.7% (active).

As for `Cc1cccc([C@@H]2[C@@H]3C(=O)N(Cc4ccccc4)C(=O)[C@@H]3[C@]3(C)C(=O)N(c4ccc(Br)cc4)C(=O)N23)c1`, the inhibition was -3.38%.

In the case of `CCOC(=O)c1cnc(-n2nc(C)cc2C)nc1NNc1cc(C)nc(-c2ccccc2)n1`, the inhibition was 33.9%.

`CCC(C)Cn1c(O)cc2nn(-c3nc4ccccc4s3)c(=O)c-2c1C` (configuration not stated): the inhibition is 92.2% (active).

Regarding `CS(=O)(=O)N(CC(=O)N1CCCCCC1)c1cccc(Cl)c1Cl`, the inhibition was -24.3%.

For the compound `O=C(OCC(=O)N1CCN(C(=O)c2ccco2)CC1)c1c(Cl)cccc1Cl`, the inhibition was -17%.

For `O=C(COc1cc(Cl)c(Cl)cc1Cl)NCCc1ccccn1`, the inhibition is -11.6%.

With `COc1ccccc1-c1nnc2n1N=C(c1ccc(OC(F)F)c(OCC3CC3)c1)CS2`, the inhibition is -3.8%.

Take `CC1=NCCN1S(=O)(=O)c1cccc([N+](=O)[O-])c1`: the inhibition is -44.4%.

`CC(=O)Nc1ccc(C(=O)OCC(=O)Nc2ccc([N+](=O)[O-])cc2C(F)(F)F)cc1`: the inhibition is -18.6%.

Consider `COc1cccc(/C=N\Nc2nncc(-c3ccccc3)n2)c1`, for which the inhibition is -63.5%.

With `O=C(CSc1ncnc2sccc12)N1CCN(C(=O)c2cccs2)CC1`, the inhibition is 87.3% (active).

Regarding `OCCC1CN(Cc2ccc3nsnc3c2)CCN1C1CCCC1` (configuration not stated), the inhibition is -10%.

Take `Cc1nc2nc(COc3ccccc3)[nH]n2c(=O)c1Cc1ccccc1`: the inhibition is -6.88%.

On to `COc1ccc(S(=O)(=O)Nc2cc(C)on2)cc1NC(C)=O`, for which the inhibition is -6.37%.

`C/C(CC(=O)Nc1ccc(C)cc1C)=N\NC(=O)C(C)C`: the inhibition was -21%.

`O=C(CN1C(=O)c2ccccc2S1(=O)=O)N1CCc2ccccc21`: the inhibition was 62.6% (active).

Take `O=C(COC(=O)c1ncc(Cl)c(Cl)c1Cl)NCc1cccs1`: the inhibition is -15.5%.

With `Cc1ccccc1N1C(=O)C2ON(c3ccccc3)C(c3ccncc3)C2C1=O` (configuration not stated), the inhibition is -40.3%.

On to `CC(=O)c1ccc(Oc2cc(C)nc(-n3nc(C)cc3C)n2)cc1`, for which the inhibition is 63.6% (active).

For the compound `COc1cccc2c1OCC(C(=O)NCc1ccc(Cl)cc1Cl)=C2`, the inhibition was -13%.

Regarding `O=C(Nc1ccc(N2CCN(C(=O)C3CC3)CC2)cc1)c1cccs1`, the inhibition was -16.9%.

In the case of `CSc1nnc2ccc(-c3ccc(C)cc3)nn12`, the inhibition is 0.671%.

In the case of `COc1cc([N+](=O)[O-])ccc1NC(=S)N1CCN(c2ccccn2)CC1`, the inhibition is 60.8% (active).

With `Cc1ccc(C(c2sc3nc(C)nn3c2O)N2CCN(c3ccccc3)CC2)cc1` (configuration not stated), the inhibition was -16.6%.

As to `N#C/C=C\Oc1ccc(Cl)cc1N`, the inhibition was -13%.

For the compound `O=C(Nc1ccc([N+](=O)[O-])cc1)OCCc1ccccn1`, the inhibition was -55.9%.

Take `Brc1ccc2ncnc(NCc3cccnc3)c2c1`: the inhibition is 12.1%.

With `COc1ccc(OC)c(-c2csc(-c3cccs3)n2)c1`, the inhibition is 4.49%.

On to `CN(C)c1ccc(CNC(=O)CN2C(=O)COc3ccc(S(=O)(=O)N4CCCC4)cc32)cc1`, for which the inhibition is -1.62%.

Turning to `Cc1ccc(-n2c(-c3ccc(Cl)cc3)n[nH]c2=S)cc1`, the inhibition was -0.525%.

In the case of `CC(C)CC(CC(C)C)=NNC(=O)c1ccc(CSc2nncn2C)cc1`, the inhibition is -20.2%.

In the case of `CCOC(=O)c1ccc(NC(=O)C2CC(=O)Nc3nc4ccccc4n32)cc1` (configuration not stated), the inhibition was -13.3%.

As for `COc1ccc(OC)c(S(=O)(=O)Nc2cccc(-c3ccc4nncn4n3)c2)c1`, the inhibition was -13.4%.

Turning to `CCOCCN(C=O)c1cccc(OC)c1`, the inhibition was -5.07%.

In the case of `Cc1ccc(N(C(=O)C(F)(F)F)C(C(=O)NC2CCCCC2)c2ccncc2)cc1C` (configuration not stated), the inhibition was -20.4%.

Turning to `COc1ccc(OCC(=O)N2CCN(C(=O)c3cccs3)CC2)cc1`, the inhibition is -6.1%.

Consider `COC(=O)c1ccccc1NC(=O)CN(Cc1ccccc1)S(C)(=O)=O`, for which the inhibition was -21.1%.

Turning to `CC(C)c1csc(CN2CCC(CO)(Cc3ccccc3)CC2)n1`, the inhibition is -13.8%.

Turning to `C/C(=C(\C#N)C(=O)NCCCN1CCOCC1)N(C)C`, the inhibition was -31.6%.

As to `CC(=O)OC1C2(CC3N4C(=O)C5(CO)SSC4(CC31O)C(=O)N5C)OC(C)C(C)(C)C2=O` (configuration not stated), the inhibition was 96.4% (active).

In the case of `COc1ccc(CCNS(=O)(=O)c2ccc(Cl)s2)cc1OC`, the inhibition was 6.31%.

Turning to `CC(C)(C)C1CCC(C(=O)Nc2cccnc2)CC1` (configuration not stated), the inhibition is -7.89%.

With `O=C(COC(=O)C1CCCCC1)Nc1ccc([N+](=O)[O-])cc1`, the inhibition is 5.99%.

For `COc1ccc(C(=O)/C=C/Nc2ccccn2)cc1`, the inhibition was 66% (active).

As to `CS(=O)(=O)N(CC(=O)N1CCOCC1)c1ccc2c3c(cccc13)CC2`, the inhibition is -19.4%.

With `COc1cc(NS(=O)(=O)c2ccc(NC(=S)NC(=O)c3ccccc3)cc2)nc(OC)n1`, the inhibition is 1.17%.

`COc1cc(SC)ccc1C(=O)Nc1nc(C)cs1`: the inhibition was 87% (active).

As to `COc1ccc(-c2nc(-c3ccccc3)no2)c(OC)c1`, the inhibition is 66.6% (active).

In the case of `OCC1(Cc2ccccc2)CCN(Cc2cc3ccccc3o2)CC1`, the inhibition is 74.7% (active).

As for `COc1ccc(/C=C/c2noc(-c3ccccc3OC(C)=O)n2)cc1`, the inhibition is -28.8%.

Consider `CCOc1ccc(NC(=O)CCCCCN2C(=O)[C@@H]3Cc4ccccc4CN3C2=O)cc1`, for which the inhibition is -14.6%.

In the case of `CN(c1ccc2nc3ccccc3c(=O)n2n1)C1CCCCC1`, the inhibition is 78.1% (active).
